# Most compounds without a hit are left out; they make up all but 27% or so of the library.
# sEH inh – inhibitors of human soluble epoxide hydrolase. P34913. recombinant human sEH enzymatic activity assay. inhibition, % at 2 µM. actives 0.34% (n = 91,000); in the data active = inhibition above about 80%
# Target sequence (P34913 whole entry, looked up): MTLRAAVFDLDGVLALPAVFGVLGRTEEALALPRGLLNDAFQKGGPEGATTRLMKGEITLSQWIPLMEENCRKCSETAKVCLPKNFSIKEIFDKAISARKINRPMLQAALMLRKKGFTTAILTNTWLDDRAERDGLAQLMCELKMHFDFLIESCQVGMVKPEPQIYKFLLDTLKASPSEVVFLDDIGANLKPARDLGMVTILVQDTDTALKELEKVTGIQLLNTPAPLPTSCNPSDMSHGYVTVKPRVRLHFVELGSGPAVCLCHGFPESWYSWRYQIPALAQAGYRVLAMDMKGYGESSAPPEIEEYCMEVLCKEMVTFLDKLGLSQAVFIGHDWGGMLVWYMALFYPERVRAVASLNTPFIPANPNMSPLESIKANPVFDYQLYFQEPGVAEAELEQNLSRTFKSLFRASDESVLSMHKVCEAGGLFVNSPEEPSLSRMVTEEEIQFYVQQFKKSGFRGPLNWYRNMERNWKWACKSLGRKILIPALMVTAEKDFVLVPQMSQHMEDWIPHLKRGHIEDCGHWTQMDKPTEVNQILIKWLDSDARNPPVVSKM
# CYP2C19 inh – human CYP2C19 inhibition; CYP2C19 Supersomes, luciferin-H EGE luminescence, 30 min; inhibition, % at 5 µM; actives 21% (n = 96,000); AID 778;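 active = CYP2C19 inhibition above a set limit at 5 µM in the primary screen, cut at about 50% in these data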;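 note: plate controls were negative control wells for no effect and 2.5 mM tranylcypromine positive control for full effect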
# CYP2C9 activ – activators of human CYP2C9; AID 1024; activation factor at 5 µM; recombinant CYP2C9, luciferin-H conversion, luminescence; stronger effect = higher value; factor 1 = untreated enzyme, 0 = blocked; actives 1.4% (n = 96,000);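 active = activation factor of 2 or more for CYP2C9 at a 5 µM dose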;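 note: 0 = sulfaphenazole-blocked wells and 1 = vehicle-only wells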
# CYP2C9 inhib – inhibitors of human CYP2C9; CYP2C9 Supersomes, luciferin-H conversion, luminescence; inhibition, % at 5 µM; actives 20% (n = 96,000);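 active = blocking of liver enzyme CYP2C9 beyond about 50% at 5 µM, limit read from the data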
# sEH activator – increases human soluble epoxide hydrolase activity. P34913. purified human sEH enzymatic activity, activator screen. activation, % at 2 µM. actives 0.04% (n = 91,000); in the data active = activation above about 37%
# CYP2C19 activ – cytochrome P450 2C19 (human) activation; 96,000 tested, under 10 active; AID 1025; activation factor at 5 µM; recombinant CYP2C19, luciferin-H EGE luminescence; stronger effect = higher value; 0 = fully inhibited enzyme, 1 = untreated enzyme;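 active = activation factor of at least 2 at 5 µM in the primary screen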;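 note: 0 = wells with 2.5 mM tranylcypromine and 1 = vehicle-only wells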
# Numbers without * were called inactive; . = no result given.
SMILES,sEH inh,CYP2C19 inh,CYP2C9 activ,CYP2C9 inhib,sEH activator,CYP2C19 activ
O=C(O)CCCC(=O)Nc1cccc2cccnc12,-15,5,0.9,9,14,1
O=C(O)C1CC(c2cccc(Br)c2)=NO1 (stereo not drawn),-3,1,1.2,-23,5,1
N#Cc1cccc(C(c2nnnn2Cc2ccccc2)N2CCCC2)c1 (stereo not drawn),3,56*,0.8,23,-4,0.4
CC(C)NC(=O)C(Cc1ccccc1)N1C(=O)c2ccccc2C1=O (stereo not drawn),6,.,.,.,-1,.
O=C1OCCC1Sc1nc2cc(Cl)ccc2n1Cc1ccccc1 (stereo not drawn),-4,59*,0.5,48,5,0.4
COC(=O)c1c(NC(=O)CSc2nnc(-c3cccnc3)n2Cc2ccco2)sc(C)c1C,0,84*,0.1,85*,0,0.2
Cc1ccc(S(=O)(=O)C2(C(=O)N3CCCCCC3)CC2)cc1,-4,79*,0.9,9,7,0.2
CCC(=O)N1CCc2cc(Br)cc(S(=O)(=O)CCC(=O)NCc3ccco3)c21,2,.,.,.,-2,.
COCc1nnc(NC(=O)c2ccc(S(=O)(=O)N(C)C3CCCCC3)cc2)o1,29,-4,0.2,76*,-28,1
CCOc1ccccc1-c1nc(-c2ccc(NC(=O)Cc3ccccc3OC)cc2)no1,-3,52*,2*,-104,-3,0.5
CC(C)CC(C)NNC(=O)c1cc2ccccc2[nH]1 (stereo not drawn),0,48,0.9,6,1,0.5
CCC(=O)NC(=S)Nc1cccc(Cl)c1N1CCCCC1,-5,2,0.9,8,7,1
N#CC1=C(N)N2C(=C(C#N)C13CCCCC3)SC1CCCCC12O (stereo not drawn),.,41,0.6,40,.,0.6
O=S(=O)(NCC(c1cccnc1)N1CCN(c2ccc(F)cc2)CC1)c1cc(F)ccc1F (stereo not drawn),-2,.,.,.,3,.
O=C(CSc1nc(-c2ccco2)cc(C(F)(F)F)n1)N1CCN(c2ccc(Cl)cc2)CC1,-1,.,.,.,6,.
CC1(c2ccncc2)Nc2ccccc2-c2nc3ccccc3n21 (stereo not drawn),14,97*,0.1,90*,-10,0
CSCCC1NC(=O)N(CC(=O)Nc2cccc3ccccc23)C1=O (stereo not drawn),12,10,1.3,-32,-13,0.9
O=Cc1cn(-c2ccccc2)nc1-c1cc2cc(O)ccc2oc1=O,-17,6,0.2,81*,14,0.9
N#CC1=C(N)N(c2ccccc2Sc2ccccc2)C(=O)C1,.,16,0.9,10,.,0.8
CCOc1ccc(Cn2c(C)nc([N+](=O)[O-])c2SCC(O)CCl)cc1[N+](=O)[O-] (stereo not drawn),-2,76*,0.4,61*,4,0.2
c1ccc2c(c1)[nH]c1c(NCC3CCCO3)ncnc12 (stereo not drawn),-1,44,0.5,54*,0,0.6
COCC(=O)Nc1ccccc1NC(C)=O,5,2,1,-3,-7,1
O=C(C(NS(=O)(=O)c1cccs1)c1ccccc1)N1CCN(c2ccccc2F)CC1 (stereo not drawn),44,69*,0.4,56*,-43,0.3
CC(C)COC(=O)NCCOC(=O)Nc1cccc(Cl)c1,2,95*,0.2,80*,-4,0
Cn1c(=O)c2c(SCC(=O)NCc3ccco3)nc(CC(C)(C)C)nc2n(C)c1=O,.,59*,0.5,52*,.,0.4
COc1cccc(C2C(C#N)=C(N)OC3=C2C(=O)CCC3)c1OC(=O)c1ccco1 (stereo not drawn),10,-5,0.9,5,-10,1.1
O=C(CCc1nc(-c2ccccc2F)no1)NC1CCCCC1,18,10,0.7,28,-19,0.9
CSc1ccccc1NC(=O)CN(c1cc(C)cc(C)c1)S(C)(=O)=O,-5,58*,0.3,71*,6,0.4
CCOC(=O)CSC1=C(C#N)C(=O)NC(c2ccc(OC)c(OC)c2)S1 (stereo not drawn),6,9,0.6,40,-3,0.9
O=C(Nc1ccc2nc(-c3ccc4nc[nH]c4c3)[nH]c2c1)c1cccs1,9,32,0.4,61*,-6,0.7
